NPC1 prom act: activates the NPC1 promoter | Huh7 NPC1 promoter luciferase reporter, 24 h | Potency, µM (titrated, usually from 9.22 µM), without a hit: at the highest dose activation, most hits filed as activators | 320,000 compounds, 2.4% hits; also: % of control where 0% means no effect; nearly all actives have a fitted effect of over 60% in size
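Luciferase expression driven by the NPC1 promoter was measured in stably transfected Huh7 cells after a 24 h compound incubation, using a luciferase reagent and a luminescence read.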
Rab9 prom act: activates the Rab9 promoter. Huh7 Rab9 promoter-luciferase reporter, luminescence, 24 h. Potency, µM (top dose mostly 9.22 µM), for the others: at the top dose activation, negative = inhibition, hits mostly activators. 320,000 compounds, 2.8% hits. AID 485297; also: % of control where 0% means no effect; nearly all actives have a fitted effect of over 60% in size
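Huh7 reporter line, Rab9 promoter upstream of luciferase. Compound exposure 24 h at 37 °C in reduced-serum medium with 10% FBS. Read-out: luminescence.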
FLuc modulator: inhibits or activates purified firefly luciferase, miR-21 counter-screen. P08659. Potency, µM (doses to about 57.5 µM), for the others: at the highest dose activity change, negative = inhibition, most hits filed as inhibitors. 360,000 compounds, 6.9% hits. AID 588342. purified FLuc, Km substrates, luminescence inhibition;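 also: plate controls were vehicle for no effect and reference inhibitor for full effect; nearly all actives have a fitted effect of over 55% in size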
Target sequence (P08659 whole entry, looked up): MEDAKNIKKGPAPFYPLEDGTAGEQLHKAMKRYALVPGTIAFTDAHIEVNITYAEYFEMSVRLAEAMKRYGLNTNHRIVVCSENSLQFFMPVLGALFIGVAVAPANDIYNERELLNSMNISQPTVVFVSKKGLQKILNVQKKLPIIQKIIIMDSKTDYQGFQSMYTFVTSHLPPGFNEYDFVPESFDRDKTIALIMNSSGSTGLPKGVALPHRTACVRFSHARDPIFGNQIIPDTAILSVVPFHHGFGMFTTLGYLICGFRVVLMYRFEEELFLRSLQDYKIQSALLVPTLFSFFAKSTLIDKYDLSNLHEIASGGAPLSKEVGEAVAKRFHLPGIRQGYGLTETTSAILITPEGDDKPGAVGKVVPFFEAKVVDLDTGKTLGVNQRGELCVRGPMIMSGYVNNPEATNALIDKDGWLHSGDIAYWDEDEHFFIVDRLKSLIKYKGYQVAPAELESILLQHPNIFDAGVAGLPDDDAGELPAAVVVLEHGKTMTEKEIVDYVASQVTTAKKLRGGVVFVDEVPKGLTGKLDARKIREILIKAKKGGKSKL
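Purified P. pyralis luciferase, 10 nM final, with Km-level 10 uM D-luciferin and 10 uM ATP in 50 mM Tris acetate pH 7.5, 10 mM Mg acetate, 0.01% Tween-20, 0.05% BSA; 6-point qHTS titration about 60 µM downward; luminescence read.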
SMN2 splice enh: SMN2 splice variant enhancement; 210,000 compounds, 2.8% hits; HEK293 SMN2-luciferase splicing reporter, luminescence, 30-36 h; Potency, µM (highest dose often 46.1 µM), without a hit: at the top dose activity change, positive = activation, most hits filed as activators; also: % of control where 0% means no effect; nearly all actives have a fitted effect of over 55% in size
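HEK293 cells carry an SMN2 […]–luciferase reporter in which exon 7 inclusion puts luciferase in frame. Cells were plated 10-12 h before compound addition, then incubated 30-36 h at 37C. ONE-Glo luminescence was read; sodium butyrate at 4.5 mM final served as control.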
Luc counter: counter-screen: inhibitors of Kinase-Glo firefly luciferase. Q27757. Kinase-Glo luciferase, ATP luminescence, 8 min. Potency, µM (doses to about 38.3 µM), inactives show at the highest dose activity change, negative = inhibition, actives largely listed as inhibitors. 200,000 compounds, 0.28% hits. AID 1379; also: % is scaled to controls: 0 for no effect and ±100 for the full control effect; nearly all actives have a fitted effect of over 60% in size
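Recombinant Kinase-Glo luciferase, 10 uM ATP (linear range), luciferin; imidazole pH 7.2 / KCl / MgCl2 / Tween / BSA buffer; 8 min RT; luminescence.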
* marks the source's active call; other numbers are inactive results; ? = inconclusive; · = no result given; [ ] = remark or other dose. Most compounds without a hit are left out; they make up all but 7.3% or so of the library. Calls follow the shape of the dose curve; as a rule, active = well fitted curve in the direction sought with a large enough effect; inconclusive = small, poorly fitted or top-dose-only effect, or another doubt; inactive = no such curve, though single readings can be large; an effect the other way counts as inactive or inconclusive. Potency is read from the fitted curve at half-maximal effect.

SMILES	NPC1 prom act	Rab9 prom act	FLuc modulator	SMN2 splice enh	Luc counter
COc1ccc2nc(N3CCCCC3)c(C#N)cc2c1	17%	3.2µM*	3.8µM*	5%	-3%
CCCCOCCCNc1ncnc2c1[nH]c1ccccc12	-11%	-22%	?	-83%	-1%
Cc1cccc(NC(=O)Cn2c(=O)c3cccn3c3ccccc32)c1C	·	·	-4%	·	·
COC(=O)c1sccc1NC(=O)c1cccnc1	·	·	6%	-7%	-7%
COc1ccc(C(=O)Nc2cccc(OCc3cc(=O)n4c5c(sc4n3)CCCC5)c2)cc1OC	·	·	2.4µM*	-2%	·
CCC(=O)NCCc1nc2cc(NC(=O)c3ccccc3OC)ccc2n1C	23%	29%	21µM*	·	-8%
Cc1ccccc1NC(=O)Cn1c(=O)n(CCC(=O)N2CCc3ccccc3C2)c(=O)c2ccccc21	·	·	-8%	-1%	·
COc1cc(NC(=O)Cn2ncc3c([nH]c4ccc(C)cc43)c2=O)cc(OC)c1OC	·	·	-3%	·	·
Cc1c(NC(=O)c2ccc(Cl)cc2)cc(C(C)C)c(O)c1S(=O)(=O)c1ccccc1	·	·	?	16µM*	·
COc1ccc(CNS(=O)(=O)c2ccc(-c3cc(C(F)(F)F)on3)s2)cc1OC	·	·	-12%	·	·
C=CCn1cccc(C(=O)Nc2ccc(Cl)cc2)c1=O	?	?	17µM*	·	·
CSCC(=O)N1CCCC(CNC(=O)c2ccccc2Cl)C1 (stereo not drawn)	-2%	-10%	-4%	·	1%
O=C(NC1CCCCC1)C(=O)c1c[nH]c2ccccc12	?	3.2µM*	11µM*	·	·
CCOc1ccc(N=Nc2c(=O)[nH]n3c(=O)cc(C)[nH]c23)cc1	?	2.8µM*	4.8µM*	?	?
O=C(Nc1ccc(F)c(Cl)c1)C1CCN(c2ncccn2)CC1	·	·	-13%	-1%	·
COc1ccc(CCNC(=O)CN(c2ccc(C)cc2)S(=O)(=O)c2ccc(OC)cc2)cc1	·	·	-9%	-6%	·
CC(C)C(=O)Nc1cccc(C(=O)Nc2ccccc2C(=O)O)c1	7%	16%	7.6µM*	-6%	-3%
Cn1nc(/C=C/c2ccccc2)ccc1=O	16%	3.2µM*	?	13µM*	?
COc1ccc(-c2cc(C(=O)NC3CCCC3)c3ccccc3n2)cc1	14%	6%	6.7µM*	·	·
O=C(/C=C/c1ccco1)Nc1ccccc1N1CCCCC1	-2%	-1%	1%	-7%	1%
COc1ccc(C2=CC(c3cc(Br)ccc3F)n3c(nc4ccccc43)N2)cc1 (stereo not drawn)	·	·	4.3µM*	·	·
CC(C)(C)c1ccc(-c2nc(C#N)c(NCc3cccnc3)o2)cc1	10%	?	11µM*	-18%	3%
Cc1nc2ccccc2c(=O)n1/N=C/c1ccc(O)c(O)c1O	2%	-2%	?	·	·
Cc1ccc(C(=O)NCCn2cc(SCC(=O)Nc3nnc(C)s3)c3ccccc32)cc1	-3%	26%	17µM*	-55%	1%
COc1ccc(C(=O)Nc2cccc(/C(C)=N\NC(=O)c3ccoc3C)c2)cc1OC	12%	16%	17µM*	·	·
SMILES	NPC1 prom act	Rab9 prom act	FLuc modulator	SMN2 splice enh	Luc counter
O=C(c1cc2c(s1)-c1ccccc1OC2)N1CCCC1	?	2.8µM*	12µM*	-22%	-1%
Cc1ccc(/C(N)=N/OC(=O)Cc2ccccc2)cc1	18%	1%	19µM*	20%	-3%
CN1C(=O)Cc2cc(S(=O)(=O)NCc3ccccc3Cl)ccc21	·	·	2%	·	·
COc1ccc(OC)c(C(=O)c2coc3ccc(OCC(=O)O)cc23)c1	-2%	0%	-17%	-15%	19%
COc1ccc(-c2nn(-c3ccccc3)cc2CO)cc1OC	0%	-4%	?	-4%	-1%
COc1ccc(N=C2CCS(=O)(=O)c3sccc32)cc1	8%	-5%	?	6%	3%
COc1ccc(NC(=O)c2cc(=O)c3cc(C)cc(C)c3o2)cc1	·	·	0%	-3%	·
COc1ccc2c(c1)CCC/C2=N\Nc1nc(C(=O)NN)cs1	22%	2%	1.3µM*	·	·
CN1CCN(c2nc3c(S(=O)(=O)c4ccc(Br)cc4)nnn3c3ccsc23)CC1	·	·	4%	·	·
CCCCCNCCCCC	·	·	·	-3%	·
O=C1NN(c2ccc(Cl)cc2)C(=O)/C1=C\c1ccc(-c2cccc(C(=O)O)c2)o1	7%	14%	17µM*	26%	1%
COc1ccccc1CN1CC(C(=O)NCc2ccc(C)c(F)c2)CCC1=O (stereo not drawn)	-6%	1%	-2%	·	·
c1ccc(-c2csc(-c3ccncc3)n2)cc1	18%	24%	15µM*	23%	1%
Cc1ccc(-n2cc(CNCC3CC(=O)N(C4CC4)C3)c(-c3cccc(C)c3)n2)cc1 (stereo not drawn)	-5%	9%	21µM*	·	·
Cc1ccc(C(=O)Nc2onc3c2CCCC3)cc1	·	·	0.3µM*	2.5µM*	·
COCCCn1c(=N)c(S(=O)(=O)c2ccccc2)cc2c(=O)n3cccc(C)c3nc21	·	·	-2%	23%	·
CCN(CC)S(=O)(=O)c1ccc(C(=O)NCCSc2c(-c3ccc(F)cc3)[nH]c3ccccc23)cc1	·	·	2%	-38%	·
CCOC(=O)C1CCN(c2ccc(Cl)nn2)CC1	-2%	0%	-4%	-47%	-3%
Cc1ccc(-n2c(C)cc(C(=O)CN3CCOCC3)c2C)cc1	24%	?	?	11%	1%
C=Cc1ccccc1Cl	·	·	·	-1%	·
Cc1ccc(C(=O)OCC(=O)c2ccc(CC(=O)N3CCOCC3)s2)cc1C	2%	-4%	24µM*	·	·
C=CCNC(=O)N1CCc2nc(CCCC)c3c(c2C1)CO[C@@H](C)C3	·	·	·	7%[9.22 µM]	1%[7.66 µM]
CC(=O)c1ccc(NC(=O)c2cnn3ccccc23)cc1	0.35µM*	0.35µM*	5.4µM*	-37%	-14%
Cc1cccc(-c2nc(N)nc(N)n2)c1	21%	?	?	·	·
CC(=O)c1cccc(NC(=O)Nc2cccnc2)c1	12%	-1%	?	-6%	-5%
Cc1cc(/C=C2\NC(=O)NC2=O)c(C)n1-c1cccnc1	22%	1%	15µM*	·	·
CC(NC(=O)CSc1nc2ccc(N)cc2s1)c1ccccc1 (stereo not drawn)	-5%	-3%	3%	·	-1%
Cc1cccc(OCC(=O)Nc2ccc(OCc3cc(=O)n4cc(C)ccc4n3)cc2)c1	·	·	7%	·	·
O=C(Nc1ccc2c(c1)OCO2)c1ccncc1	14%	23%	-19%	2%	-5%

Assay outcomes from PubChem BioAssay.
